Screens (PubChem)
An excerpt weighted towards active compounds, which were near 3.2% of everything screened.
rCAG RNA binder = binds r(CAG) RNA repeats; r(CAG) RNA repeat, TO-PRO-1 dye displacement fluorescence; inhibition, % at 3 µM; actives 1.3% (n = 370,000); AID 651821;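 active = inhibition above the plate cutoff, the mean of all test compounds on that plate plus 3 SD, cut at about 35% in these data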;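 note: 0% = DMSO alone and 100% = 100 µM mitoxantrone as full dye displacement; higher means more dye released from RNA so lower well fluorescence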
PG9 Ab binder = binds the HIV-1 gp120 antibody PG9 | actives 0.43% (n = 360,000) | AID 624416 | inhibition, % at 6.7 µM | TR-FRET gp120-PG9 antibody binding; in the data active = inhibition above about 8.5%
MsrA act = bovine methionine sulfoxide reductase A activation. activation, % at 10.6 µM. purified bovine MsrA, absorbance read-out. actives 0.3% (n = 360,000); in the data active = activation above about 7.5%;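 note: 0% = vehicle and 100% = reference activator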
MsrA inhibitor = bovine MsrA inhibition; purified bovine MsrA, absorbance read-out; inhibition, % at 15.5 µM; actives 0.75% (n = 360,000); AID 651718;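 note: 0% = vehicle wells with enzyme and 100% = reference inhibitor wells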
sPLA2-III inh = Blocks human group III sPLA2 activity; QFRET BODIPY PC-A2 liposome hydrolysis, fluorescence; actives 0.56% (n = 370,000); inhibition, % at 12.2 µM;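 active = inhibition above mean plus 3 SD of compounds lying within the high and low control bounds, cut at about 19% in these data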;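 note: 0% = median of test compound wells and 100% = no enzyme DMSO wells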
Target sequence (Q9NZ20 whole entry, looked up): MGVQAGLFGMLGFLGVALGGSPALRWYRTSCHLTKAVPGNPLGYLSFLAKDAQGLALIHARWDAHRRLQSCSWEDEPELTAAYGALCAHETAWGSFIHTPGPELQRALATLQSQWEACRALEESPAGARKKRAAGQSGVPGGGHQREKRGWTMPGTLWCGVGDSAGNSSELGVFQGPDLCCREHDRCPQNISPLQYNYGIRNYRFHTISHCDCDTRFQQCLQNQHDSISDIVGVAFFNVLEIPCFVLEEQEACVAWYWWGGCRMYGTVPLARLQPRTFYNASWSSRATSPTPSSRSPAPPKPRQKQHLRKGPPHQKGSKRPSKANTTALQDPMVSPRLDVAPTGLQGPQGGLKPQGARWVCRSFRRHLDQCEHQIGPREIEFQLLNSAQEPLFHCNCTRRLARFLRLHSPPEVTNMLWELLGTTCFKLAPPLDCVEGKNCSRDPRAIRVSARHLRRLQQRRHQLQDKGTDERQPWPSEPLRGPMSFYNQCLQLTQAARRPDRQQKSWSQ
MsrA inh confirm = confirmation of bovine MsrA inhibitors. shares compounds with MsrA inhibitor. AID 651822. actives 41% (n = 2,300). purified bovine MsrA, absorbance read-out. inhibition, % at 15.5 µM;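 note: coupled to thioredoxin reductase with NADPH and selenocystamine and DMSO as substrate; 0% = vehicle only and 100% = full effect of reference inhibitor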
* hit, by the source's call; nt = no result given. Cut-off read from the data, not from the text of the source, unless noted: active = inhibition above about 4.5%; inactive = the rest.

SMILES | rCAG RNA binder | PG9 Ab binder | MsrA act | MsrA inhibitor | sPLA2-III inh | MsrA inh confirm
COc1ccc2[nH]c3c(c2c1)CCN[C@]31C(=O)N(Cc2cn(Cc3ccccc3)nn2)c2ccc(F)cc21 | 12.6 | nt | nt | nt | -5.3 | nt
COC(=O)c1[nH]c2c(c1C(=O)OC)CCc1ccccc1-2 | 3.8 | 1.5 | 5.2 | 5.6* | -1.2 | 1.3
CC1(C)CC(=O)c2sc(NC(=O)CN3CCOCC3)nc2C1 | 0.2 | 0.6 | -2.2 | 1.0 | 0.3 | nt
O=C(NCc1ccco1)/C(=C/C=C\c1ccccc1)NC(=O)c1ccc(Br)o1 | 10.0 | -2.4 | -6.0 | 5.0* | 5.1 | 4.2
Cn1cnnc1Sc1ccc(/C=C/C(=O)c2ccc(O)cc2)cc1[N+](=O)[O-] | 3.7 | -1.4 | -12.2 | 5.7* | 5.4 | 2.6
CNc1oc(-c2ccc(Cl)cc2)nc1C#N | -1.9 | -0.8 | -3.7 | 4.8* | -1.8 | 1.9
CC1CCN(S(=O)(=O)c2ccc(C(=O)Nc3nnc(-c4ccncc4)o3)cc2)CC1 | 26.8 | -3.2 | -5.5 | 3.2 | -9.2 | nt
C=CCc1cc(C=O)cc(OCC)c1OCc1ccc(Cl)cc1 | -0.1 | -0.8 | -3.2 | -0.3 | 1.4 | nt
CC(=O)c1cccc(NC(=O)C2Cc3c(-c4ccc5c(c4)OCO5)ccnc3O2)c1 (centres undefined) | 2.1 | -1.2 | -10.9 | -0.2 | -17.0 | nt
Cc1ccc(S(=O)(=O)N2[C@@H](c3ccc(Br)cc3)C(C(=O)O)=CC[C@H]2c2cccc(Cl)c2)cc1 | 14.1 | -0.2 | -8.5 | -0.6 | -4.4 | nt
Cc1ccc(-n2[nH]c(C)c(C=Nc3ccc4[nH]c(=O)[nH]c4c3)c2=O)cc1C | -7.5 | -1.4 | -7.6 | 2.4 | -18.1 | nt
COc1ccc(N(C)S(=O)(=O)c2ccc(Cl)c(C(=O)NCC(C)(C)N3CCOCC3)c2)cc1 | 0.3 | 1.0 | -0.6 | 0.7 | 9.0 | nt
C[n+]1ccccc1/C=C/c1ccc2ncccc2c1 | 4.1 | 0.8 | -4.2 | 6.9* | 4.9 | 6.9*
CCCCCNc1nc(NCCCO)c(C#N)c2c1CN(C)CC2 | -15.5 | -4.4 | -3.4 | 5.0* | -5.3 | 1.1
COc1ccccc1C(=O)N/C(=C\c1cn(C)c2ccccc12)C(=O)NCCCN1CCOCC1 | -4.1 | -4.2 | -5.6 | 5.3* | 4.4 | 4.1
CCOc1cc(/C=C2/NC(=O)NC2=O)cc([N+](=O)[O-])c1O | 6.2 | -35.0 | -14.9 | 5.6* | 16.1 | 4.3
CCN(CC(=O)NCc1ccc(Cl)cc1)C(=O)c1oc2ccccc2c1C | 0.5 | 1.6 | -2.7 | 1.6 | -10.1 | nt
C=CCn1c(O)c(C2=c3ccccc3=NC2=O)sc1=Nc1ccc(O)cc1 | 32.4 | 0.4 | -0.2 | 0.3 | -1.4 | nt
Oc1cccc(N2CCN(c3cccc(O)c3)CC2)c1 | 2.9 | -0.8 | nt | 1.6 | -2.7 | nt
CCOc1ccc(N2CC(C(=O)NCCN3C(=O)S/C(=C/c4cccnc4)C3=O)CC2=O)cc1 (centres undefined) | -0.4 | -0.9 | -4.0 | 5.0* | 6.0 | 2.2
CC(=O)c1ccc(NC(=O)NC2CCCCN(Cc3cccc(Cl)c3)C2=O)cc1 (centres undefined) | 5.1 | nt | nt | nt | 5.4 | nt
N#C/C(=C\C=C\c1ccccc1)C(=O)N1CCCC1 | -2.3 | -1.8 | -3.2 | 4.8* | -1.8 | 4.8*
CN1CCc2c(sc3c2C(=O)NC(c2cn(Cc4ccccc4)c4ccccc24)N3)C1 (centres undefined) | 3.8 | -0.3 | -8.4 | 5.5* | -8.4 | 0.3
CCN(CC)c1ccc(/C=N/NC(=O)CC(C)C)cc1 | -5.1 | -3.3 | -3.0 | 5.6* | 6.6 | 3.1
CCCCC(=O)N1CCN(C(=O)c2ccc3nc(C)n(C4CCCC4)c3c2)CC1 | -2.0 | nt | nt | nt | 12.9 | nt
SMILES | rCAG RNA binder | PG9 Ab binder | MsrA act | MsrA inhibitor | sPLA2-III inh | MsrA inh confirm
C[C@@H]1CCCN1c1cccc2c1S(=O)(=O)N(C1CC1)CCCO2 | 5.9 | nt | nt | nt | 10.7 | nt
COCCNC(=S)N(CCO)Cc1cc2cc3c(cc2[nH]c1=O)OCO3 | 1.7 | -1.9 | -7.3 | 5.1* | 8.1 | 5.1*
Cc1cc(/N=C/C=C2\N(C)c3ccccc3C2(C)C)n(CCC#N)n1 | -2.7 | -1.7 | -2.8 | 5.4* | 2.7 | 2.9
COC(=O)[C@]12C[C@H](CC(=O)NCCCCc3ccccc3)C(=O)N(CCC3=CCCCC3)C1=C[C@H](C1CCCC1)O[C@@H]2C | 4.0 | nt | nt | nt | -10.2 | nt
CC(C)C[C@H]1CN([C@@H](Cc2ccccc2)CN2CCC[C@@H]2CN2C(=O)C(=O)NC[C@@H]2Cc2ccc(O)cc2)C(=O)C(=O)N1CC1CCCCC1 | 4.8 | 0.6 | -6.7 | 4.8* | 3.2 | -0.6
COc1ccc(/C=N\Nc2ncc(F)c(N3CCOCC3)n2)cc1OC | -3.5 | 0.2 | -4.8 | 4.7* | 6.2 | 4.1
Cc1nn(C)c(C)c1/C=C/C(=O)c1ccc(Cl)cc1Cl | -4.8 | -0.8 | -7.1 | 6.4* | -5.0 | 2.9
Cc1ccccc1Nc1ncnc2[nH]ncc12 | -0.8 | -0.9 | -1.4 | 14.2* | -4.4 | 11.6*
CC1=CC(C)(C)NC(=S)N1c1ccccc1C | 0.2 | 1.5 | -1.8 | 1.1 | 17.0 | nt
Cc1cc2oc(=O)cc(-c3cc4ccccc4o3)c2cc1O | 31.0 | -1.4 | -4.5 | 6.5* | -3.4 | 3.6
CC1(C)Cc2c(cnn2-c2ccc(F)cc2)C(NC(=O)c2ccc(=O)oc2)C1 (centres undefined) | 10.2 | -2.0 | -3.8 | 6.4* | 3.4 | 5.5*
CCC1=[N+](C)CCn2c(C)ccc21 | 2.2 | 0.8 | -2.6 | 6.5* | 5.0 | 3.9
O=[N+]([O-])c1ccc(N=NN(CCO)CCO)cc1 | -3.3 | 0.7 | -13.4 | 5.3* | 6.0 | 2.4
COc1ccc(S(=O)(=O)NCc2ccc(C(=O)N3CCN(Cc4ccccc4)CC3)cc2)cc1 | -4.2 | 1.0 | -3.8 | -0.1 | -10.5 | nt
CCC(=O)Nc1cccc(NC(=S)NC(=O)c2ccc(Cl)cc2)c1 | 1.2 | -2.4 | -4.5 | 0.4 | 3.4 | nt
Cc1ccc(/C=C/C(=O)Nc2nccs2)o1 | 4.5 | -2.5 | -5.4 | 5.5* | 2.7 | 7.8*
O=C(O)CC1S/C(=N/N=C/c2ccc([N+](=O)[O-])cc2)N(c2ccc(O)cc2)C1=O (centres undefined) | 19.9 | 1.6 | -4.0 | 6.8* | -20.5 | 3.1
Cc1ccc(OCC(=O)N/N=C/C=C/c2ccco2)cc1 | 18.3 | -2.3 | -11.2 | 4.7* | -2.8 | 1.9
CN(C)C(=O)C[n+]1ccc(C(N)=O)cc1 | -0.8 | 1.1 | -1.7 | 0.4 | 10.6 | nt
CCCC(=O)Nc1c2c(nn1-c1cccc(C)c1C)CS(=O)(=O)C2 | 1.8 | -0.7 | -1.3 | -0.3 | -0.1 | nt
CN1/C(=C\C=O)C(C)(C)c2ccccc21 | -2.8 | -0.2 | -0.9 | 6.8* | 1.7 | 6.0*
COCCNC(=S)N/N=C/c1ccc(N2CCOCC2)cc1 | -2.9 | -3.9 | -6.1 | 8.1* | 9.9 | 5.9*
Cc1ccc(/C=N/NC(=O)c2cccnc2)o1 | 1.7 | -3.1 | -2.7 | 2.9 | 0.2 | nt
CCN(C[C@H]1[C@@H](c2ccc(C3=CCCC3)cc2)[C@H](CO)N1c1nc(C)c(C)s1)S(=O)(=O)c1ccccc1[N+](=O)[O-] | 14.2 | nt | nt | nt | 6.0 | nt
C/C(=N\NC(N)=S)c1ccccc1 | 4.3 | -2.0 | -5.0 | -0.2 | 3.9 | nt
O=C(O)c1ccc(N(c2ccccc2)c2ccccc2)cc1 | 26.5 | -0.5 | -5.0 | 5.1* | -1.9 | 1.9
